# Assay results reported in PubChem BioAssay (Tox21).
# Records with an inconclusive call do not appear. Where a call stands in place of a potency, no number is given. The source made the active and inactive calls. The call rests on the fitted dose curve.
# Assay: qHTS assay for small molecule disruptors of the mitochondrial membrane potential - cell viability (AID 720634);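 further: human HepG2 liver cancer cells; nearly all actives have a fitted effect of over 20% in size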
# Details: HepG2 viability, ATP luminescence (CellTiter-Glo), 1 h; series mostly up to 83.2 µM
# Summary of the method: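 HepG2 cells, 2,000 per well, attached overnight, then treated 1 hr at 37 C, 5% CO2. Viability read as ATP by CellTiter-Glo luminescence after 30 min at room temperature. Read in the same wells as the m-MPI membrane-potential dye assay.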
row,Compound,Potency
1,COC1=C(OC)C(=O)C(C/C=C(\C)CC/C=C(\C)CC/C=C(\C)CC/C=C(\C)CC/C=C(\C)CC/C=C(\C)CC/C=C(\C)CC/C=C(\C)CC/C=C(\C)CCC=C(C)C)=C(C)C1=O,inactive
2,COC(=O)C(CN)c1c[nH]c2ccc(OC)cc12 (configuration not stated),inactive
3,CC(C)CCC[C@@H](C)[C@H]1CC[C@H]2[C@@H]3CC=C4C[C@@H](O)CC[C@]4(C)[C@H]3CC[C@]12C,inactive
4,C=N[C@@H](C(=O)N[C@@H]1C(=O)N2[C@@H]1SC(C)(C)[C@@H]2C(=O)O)c1ccccc1,inactive
5,Cc1c(O)c(=O)ccn1C,inactive
6,CCOC(=O)COc1ccc2c(=O)cc(-c3ccccc3)oc2c1,inactive
7,O=C1[O][Bi][O]c2ccccc21,inactive
8,O=P(O)(O)CP(=O)(O)O,inactive
9,CC12CCC(C1)C(C)(C)C2=O (configuration not stated),inactive
10,CC(=O)Nc1ccc(OC(C)=O)cc1,inactive
11,CCN(CC)CCOC[C@H]1O[C@@H](O)[C@H](OCCN(CC)CC)[C@@H](O)[C@@H]1O,inactive
12,OCC1(CO)COC(C(Cl)(Cl)Cl)OC1,inactive
13,C=C1[C@H](CO)[C@@H](O)C[C@@H]1n1cnc2c(=O)[nH]c(N)nc21,inactive
14,O=S(=O)(O)CC(S)CS (configuration not stated),inactive
15,COc1ccc(/C=N/NC(=O)c2ccncc2)c(C(=O)O)c1OC,inactive
16,CCCCCCCCCCCCCCCCCCOCC(COP(=O)([O-])OCC[N+](C)(C)C)OC (configuration not stated),inactive
17,NC(=O)CC[C@@H]1NC(=O)[C@H](Cc2ccccc2)NC(=O)[C@H](Cc2ccc(O)cc2)NC(=O)[C@@H](N)CSSC[C@@H](C(=O)N2CCC[C@H]2C(=O)N[C@@H](CCCN=C(N)N)C(=O)NCC(N)=O)NC(=O)[C@H](CC(N)=O)NC1=O,inactive
18,CCC[C@@H]1C[C@@H](C(=O)N[C@@H]([C@H]2O[C@H](SC)[C@H](OP(=O)(O)O)[C@@H](O)[C@H]2O)[C@H](C)Cl)N(C)C1,inactive
19,C[C@H](NCCc1ccc(O)cc1)[C@H](O)c1ccc(O)cc1,inactive

row,Compound,Potency
1,CC(C)(COP(=O)(O)OP(=O)(O)OC[C@H]1O[C@@H](n2cnc3c(N)ncnc32)[C@H](O)[C@@H]1OP(=O)(O)O)C(O)C(=O)NCCC(=O)NCCS (some centres not stated),inactive
2,CC(CNC(=O)c1cccnc1)NC(=O)c1cccnc1 (configuration not stated),inactive
3,O=C(O)c1cc(O)c2c(c1)[C@H]([C@H]1c3cc(C(=O)O)cc(O)c3C(=O)c3c(O[C@@H]4O[C@H](CO)[C@@H](O)[C@H](O)[C@H]4O)cccc31)c1cccc(O[C@@H]3O[C@H](CO)[C@@H](O)[C@H](O)[C@H]3O)c1C2=O,inactive
4,C=CCN1C(=O)C(CC(C)C)NC1=S (configuration not stated),inactive
5,C[C@H](O)CN(C)C,inactive
6,CNC(=O)OCc1cccc(COC(=O)NC)n1,inactive
7,NC(=O)[C@H]1O[C@@H](O)[C@H](O)[C@@H](O)[C@@H]1O,inactive
8,O=P(O)(O)C(O)(Cn1ccnc1)P(=O)(O)O,inactive
9,NC(=O)[C@@H]1C[C@]2(NC(=O)NC2=O)c2cc(F)ccc2O1,inactive
10,COc1ccc([C@@H]2CC(=O)c3c(O)cc(O[C@@H]4O[C@H](CO[C@@H]5O[C@@H](C)[C@H](O)[C@@H](O)[C@H]5O)[C@@H](O)[C@H](O)[C@H]4O)cc3O2)cc1O,inactive
11,CC[C@H]1OC(=O)C[C@@H](O)[C@H](C)[C@@H](O[C@@H]2O[C@H](C)[C@@H](O[C@H]3C[C@@](C)(O)[C@@H](O)[C@H](C)O3)[C@H](N(C)C)[C@H]2O)[C@@H](CC=O)C[C@@H](C)C(=O)/C=C/C(C)=C/[C@@H]1CO[C@@H]1O[C@H](C)[C@@H](O)[C@@H](OC)[C@H]1OC,inactive
12,NC(=O)C1c2ccccc2CCc2ccccc21,inactive
13,CC(C)=CCC/C(C)=C/CC/C(C)=C/CC/C(C)=C/CC1=C(C)C(=O)c2ccccc2C1=O,inactive
14,COc1cc2c(c(OC)c1OC)-c1c(cc3c(c1OC)OCO3)C[C@@H](C)[C@](C)(O)C2,inactive
15,O=C1CCC(c2ccccc2)(C2CCN(Cc3ccccc3)CC2)C(=O)N1 (configuration not stated),inactive
16,O=C(Cn1cnnn1)N[C@@H]1C(=O)N2C(C(=O)O)=C(CSc3nncs3)CS[C@H]12,inactive
17,CN[C@H](CC(C)C)C(=O)N[C@H]1C(=O)N[C@@H](CC(N)=O)C(=O)N[C@H]2C(=O)N[C@H]3C(=O)N[C@H](C(=O)N[C@@H](C(=O)O)c4cc(O)cc(O)c4-c4cc3ccc4O)[C@H](O)c3ccc(c(Cl)c3)Oc3cc2cc(c3O[C@@H]2O[C@H](CO)[C@@H](O)[C@H](O)[C@H]2O[C@H]2C[C@](C)(N)C(O)[C@H](C)O2)Oc2ccc(cc2Cl)[C@H]1O (some centres not stated),inactive
18,CC[C@H]1OC(=O)[C@H](C)C(=O)[C@H](C)[C@@H](O[C@@H]2O[C@H](C)C[C@H](N(C)C)[C@H]2O)[C@](C)(OC)C[C@@H](C)C(=O)[C@H](C)[C@H]2N(CCCCn3cnc(-c4cccnc4)c3)C(=O)O[C@]12C,inactive
